Source: PubChem BioAssay
D2 ag-1: human D2 receptor agonism in beta-arrestin assay; DiscoveRx PathHunter D2 beta-arrestin, luminescence, 90 min; 100% = 57 uM dopamine signal; activation, % (test concentration not listed); actives 0.084% (n = 360,000); AID 624465; in the data active means activation above about 40%; inconclusive means between about 15% and that limit
Target sequence (P14416 whole entry, looked up): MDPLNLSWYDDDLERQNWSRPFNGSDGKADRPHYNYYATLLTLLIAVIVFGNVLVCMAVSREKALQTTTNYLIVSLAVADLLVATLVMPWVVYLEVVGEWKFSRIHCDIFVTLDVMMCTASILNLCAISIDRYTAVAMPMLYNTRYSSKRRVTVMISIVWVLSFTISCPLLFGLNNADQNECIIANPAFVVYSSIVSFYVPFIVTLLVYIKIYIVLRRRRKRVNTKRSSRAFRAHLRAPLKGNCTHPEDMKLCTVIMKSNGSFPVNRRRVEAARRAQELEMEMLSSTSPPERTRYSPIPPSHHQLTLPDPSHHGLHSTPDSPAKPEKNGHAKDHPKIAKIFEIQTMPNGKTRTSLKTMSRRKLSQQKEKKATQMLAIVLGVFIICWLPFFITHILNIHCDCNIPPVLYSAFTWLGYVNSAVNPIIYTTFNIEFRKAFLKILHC
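Agonist mode: compounds alone added to overnight-plated D2 PathHunter cells for 90 min at 37 C, with 57 uM final dopamine (EC100) defining full response. Beta-arrestin recruitment detected by chemiluminescent reagent, read after 1 h at ambient temperature.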
D2 PAM-1: potentiates the human D2 dopamine receptor allosterically; P14416; DiscoveRx D2 beta-arrestin cells, luminescence, 90 min; 100% = 57 uM dopamine signal; potentiation, % (no concentration beside the values); actives 0.23% (n = 360,000); in the data active means potentiation above about 50%; inconclusive means mostly about 30% to 49%
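PathHunter D2 cells, attached overnight at 37 deg C, received compound in DMSO plus dopamine at EC20 (50 nM final) for 90 min at 37 deg C. Beta-arrestin recruitment was read as luminescence after 1 h with detection reagent at ambient temperature.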
D2 ag-2: agonists of human D2 dopamine receptor; HEK293 T-REx D2 cells, calcium flux agonist mode; actives 0.53% (n = 340,000); AID 485358; P14416; activation, % at 2 µM;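 active means activation over 3 SD above normal in the single-dose calcium agonist read, cut at about 30% in these data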; further: 0% is about no effect
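HEK293 Trex D2 cells, tetracycline-induced, o/n 30 C 5% CO2; no-wash Ca dye, RT 30–90 min; 10-cycle baseline, 23 nl cpd added, kinetic Ca read 180 s; agonist hits = positive Ca response.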
D2 PAM-2: positive allosteric modulators of human D2 dopamine receptor; P14416; HEK293 T-REx D2, calcium flux, EC20 dopamine potentiation; potentiation, % at 10 µM; actives 0.34% (n = 340,000);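 active means potentiation over 3 SD above the plate norm, cut at about 30% in these data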; further: 0% is about no effect
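Tetracycline-induced HEK293 T-REx cells force-coupled to calcium signalling expressed D2; compounds were pin-added after a 10 s baseline, read kinetically 180 s, then an EC20 dopamine challenge followed with a further 180 s calcium read.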
D2 antag: D2 dopamine receptor (human) antagonism. actives 2% (n = 340,000). HEK293 TREx D2 cells, calcium flux, dopamine EC80. AID 485344. P14416. inhibition, % at 10 µM; in the data active means inhibition above about 30%; inactive means below that, where a call was filed; further: 0% is about no effect
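Cells plated overnight at 30 C with tetracycline; no-wash calcium dye, 30–90 min RT; 10 s baseline; compound pinned; 180 s read; EC80 dopamine added; another 180 s read.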
D3 ag: D3 receptor agonism confirmed, beta-arrestin readout. shares compounds with D2 ag-2. Potency, µM (highest dose often 76.9 µM), for the others: at the top dose activation, actives largely listed as activators. DiscoveRx D3 beta-arrestin cells, luminescence, 90 min. actives 4% (n = 2,300);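 further: potency means the concentration at half of the fitted maximal effect; 100% = dopamine control response; nearly all actives have a fitted effect of over 70% in size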
D2 ag-3: D2 receptor agonism, beta-arrestin counterscreen; Potency, µM (doses to about 76.9 µM), inactives show top-dose activation, actives largely listed as activators; DiscoveRx PathHunter D2 beta-arrestin, luminescence, 90 min; response scale: percent relative to full dopamine signal; shares compounds with D2 ag-2; actives 5.9% (n = 2,300); further: potency means the concentration at half of the fitted maximal effect; % of control where 0% means no effect; nearly all actives have a fitted effect of over 70% in size
Numbers without * were called inactive; ? = inconclusive; nt = no result given. A selection: hits, their analogues and other compounds. The true share with any hit is near 2.4%. Unless noted, the call rests on the fitted dose curve; in most records, active means well fitted activation curve with a large enough effect; inconclusive means small, poorly fitted or top-dose-only effect; inactive means flat fitted curve, though single readings scatter.

SMILES	D2 ag-1	D2 PAM-1	D2 ag-2	D2 PAM-2	D2 antag	D3 ag	D2 ag-3
CCOC(=O)c1sc(NC(=O)c2c(CC)noc2C)nc1C	-1	0	0	-10	0	-2%	-1%
Cc1ccccc1C(=O)NCC(=O)NNC(=O)CCN1CCN(c2ccccc2)CC1	14	-22	82*	-19	72*	?	?
O=C1C(=O)N(Cc2cccnc2)C(c2cccc([N+](=O)[O-])c2)/C1=C(\O)c1ccc2c(c1)OCCO2 (stereo unspecified)	2	-6	1	2	2	nt	nt
CCN1C(=O)N[C@@H](c2cccs2)C(C(C)=O)=C1C	1	-3	0	-3	6	nt	nt
Cc1ccc2c(c1)N(C(C)C(=O)NCc1ccc3c(c1)OCO3)C(=O)CO2 (stereo unspecified)	5	-3	0	-7	16	-1%	-1%
Cc1ccccc1NC(=O)c1ccc(N(Cc2ccccc2)S(C)(=O)=O)cc1	nt	nt	nt	2	nt	nt	nt
COCCNC(=O)CN1C(=O)COc2ccc(S(=O)(=O)N3CCCC3)cc21	nt	nt	-1	3	nt	nt	nt
CCC(C)Nc1nc(-c2cccc(OC)c2O)nc2ccccc12 (stereo unspecified)	2	?	5	-7	9	6%	13%
COC(=O)c1nccnc1N	-2	-10	nt	nt	nt	nt	nt
CCOc1ccc(-n2c(=S)sc3c(=O)[nH]c(SCC(=O)NCc4ccco4)nc32)cc1	0	-7	0	-4	45*	0%	-3%
O=Cc1c(N2CCCCCC2)nc2ccccn2c1=O	4	-3	56*	-16	-7	-1%	1%
Cn1ccnc1SCC(=O)Nc1ccc([N+](=O)[O-])cn1	-3	-16	3	2	8	nt	nt
O=C(c1sccc1Cl)N1CCN(Cc2ccc3c(c2)OCO3)CC1	5	-15	50*	-25	67*	-7%	3%
CCCCN(C)CC(O)Cn1cc(/C=C/C(=O)c2ccc(OC)c(OC)c2)c2ccccc21 (stereo unspecified)	nt	nt	20	-5	nt	nt	nt
Cc1ccc2[nH]c3c(c2c1)CN(C(=O)CN1CCN(c2ccccn2)CC1)CC3	9	3	31*	-9	8	26%	18%
O=C(N[C@H](C(=O)O)c1ccccc1)C1CCC(Cn2nnc3ccccc3c2=O)CC1 (stereo partly specified)	nt	nt	0	5	-3	nt	nt
CC(=O)c1c(C)oc2c1cc(O)c1ccccc12	0	-7	0	-23	2	nt	nt
CCN(CC(N)=O)S(=O)(=O)c1ccc(F)cc1	2	-2	1	-11	6	nt	nt
O=C(Cn1c(=O)n(-c2ccc(F)c(Cl)c2)c(=O)c2sc3ccccc3c21)NC1CCCC1	nt	nt	0	24	nt	nt	nt
COc1cccc(CN2CCN(C3CCN(c4ccccc4C)CC3)CC2CCO)c1 (stereo unspecified)	-8	-8	60*	-26	27	-12%	3%
C/C(Cn1nnc([N+](=O)[O-])n1)=N\NC(=O)c1ccccc1O	?	5	0	-4	-1	nt	nt
CCOc1ccc(CC(=NCCc2ccccc2)C2=C(O)CC(C)(C)CC2=O)cc1OCC	0	-3	47*	-18	0	-2%	6%
OC(COCC1COc2ccccc2O1)CN1CCN(c2ccccc2F)CC1 (stereo unspecified)	7	-10	60*	-23	84*	?	?
CCN(CC(=O)Nc1ccccc1C(F)(F)F)C(=O)C1=COCCO1	-4	0	0	6	13	nt	nt
